Measurements: PubChem BioAssay (NCATS)
Inconclusive results are not listed. Activity calls are given as the source filed them. Calls follow the shape of the dose curve; as a rule, active = well fitted curve in the direction sought with a large enough effect; inconclusive = small, poorly fitted or top-dose-only effect, or another doubt; inactive = no such curve, though single readings can be large; an effect the other way counts as inactive or inconclusive.

How the values were obtained:
[1] = Quantitative High-Throughput drug screen in 47 multiple myeloma cell lines against the NCATS MIPE library collection: KMS27_JCRB cell viability assay (AID 1918970); also: nearly all actives have a fitted effect of over 30% in size
How it was run: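 KMS27_JCRB myeloma cells, 500 per well, exposed 48 h at 37 C, 5% CO2 to MIPE 4.0 compounds. Viability from ATP by CellTiter-Glo luminescence, normalized to DMSO (100%) and medium-only (0%) wells.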

[2] = Quantitative High-Throughput drug screen in 47 multiple myeloma cell lines against the NCATS MIPE library collection: KMS12PE_JCRB cell viability assay (AID 1918972); also: nearly all actives have a fitted effect of over 30% in size; as to viability: series mostly up to about 46 µM
How it was run: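 Myeloma cell lines, 500 cells per well, exposed to MIPE 4.0 library compounds for 48 h at 37C, 5% CO2. Viability from ATP by CellTiter-Glo luminescence; normalised to DMSO (100%) and media-only (0%) wells.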

[3] = Quantitative High-Throughput drug screen in 47 multiple myeloma cell lines against the NCATS MIPE library collection: KMS20_JCRB cell viability assay (AID 1918973); also: nearly all actives have a fitted effect of over 45% in size
How it was run: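 qHTS of the MIPE 4.0 collection: 500 myeloma cells/well, 48 h drug exposure at 37C in 5% CO2, then CellTiter-Glo for 5 min at room temperature before luminescence reading.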

[4] = Quantitative High-Throughput drug screen in 47 multiple myeloma cell lines against the NCATS MIPE library collection: MMM1_PLB cell viability assay (AID 1918976); also: nearly all actives have a fitted effect of over 35% in size
How it was run: (§1)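 500 cells/well per myeloma line exposed to pinned MIPE 4.0 compounds for 48 h at 37 °C, 5% CO2. Viability read as ATP by CellTiter-Glo luminescence, normalised to DMSO-only (100%) and media-only (0%) wells.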

[5] = Quantitative High-Throughput drug screen in 47 multiple myeloma cell lines against the NCATS MIPE library collection: MOLP8_DSMZ cell viability assay (AID 1918977); also: nearly all actives have a fitted effect of over 45% in size
How it was run: as §1

[6] = Quantitative High-Throughput drug screen in 47 multiple myeloma cell lines against the NCATS MIPE library collection: NCIH929_DSMZ cell viability assay (AID 1918978); also: nearly all actives have a fitted effect of over 35% in size
How it was run: as §1

[7] = Quantitative High-Throughput drug screen in 47 multiple myeloma cell lines against the NCATS MIPE library collection: OCIMY1_PLB cell viability assay (AID 1918979); also: nearly all actives have a fitted effect of over 35% in size; as to viability: series mostly up to about 46 µM
How it was run: as §1

[8] = Quantitative High-Throughput drug screen in 47 multiple myeloma cell lines against the NCATS MIPE library collection: MM1S_ATCC cell viability assay (AID 1918980); also: nearly all actives have a fitted effect of over 45% in size
How it was run: as §1

[9] = Quantitative High-Throughput drug screen in 47 multiple myeloma cell lines against the NCATS MIPE library collection: KMS12BM_JCRB cell viability assay (AID 1918971); also: nearly all actives have a fitted effect of over 35% in size
How it was run: (§2)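 CellTiter-Glo luminescence (ATP) after 48 h compound exposure, 37C/5% CO2; 500 cells/well; MIPE 4.0 approved/investigational drugs pinned in; DMSO = 100%, media only = 0% viability.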

[10] = Quantitative High-Throughput drug screen in 47 multiple myeloma cell lines against the NCATS MIPE library collection: KMS26_JCRB cell viability assay (AID 1918975); also: nearly all actives have a fitted effect of over 45% in size
How it was run: as §2

Measured: Potency
Potency is read from the fitted curve at half-maximal effect.

CN(CCOc1ccc(CC2SC(=O)NC2=O)cc1)c1ccccn1 (stereo not given)
inactive: [1] | [2] | [3] | [5] | [6] | [7]
active: [4] 14.8 µM | [8] 16.6 µM

CCCc1nc(C)c2c(=O)[nH]c(-c3cc(S(=O)(=O)N4CCN(CC)CC4)ccc3OCC)nn12
active: [9] 5.26 µM | [2] 2.96 µM | [3] 11.8 µM | [10] 4.69 µM | [4] 6.62 µM | [5] 5.26 µM | [6] 3.72 µM | [7] 4.69 µM | [8] 4.69 µM

CCN[C@H]1C[C@H](C)S(=O)(=O)c2sc(S(N)(=O)=O)cc21
inactive: [9] | [2] | [3] | [10] | [6] | [7]

CC(C)(C)NC(=O)[C@H]1CC[C@H]2[C@@H]3CC[C@H]4NC(=O)C=C[C@]4(C)[C@H]3CC[C@]12C
inactive: [9] | [4] | [7]
active: [2] 20.9 µM | [3] 3.32 µM | [10] 2.96 µM | [6] 0.296 µM | [8] 0.264 µM

Cc1nnc(NS(=O)(=O)c2ccc(N)cc2)s1
active: [1] 1.05 µM | [2] 1.32 µM | [8] 2.64 µM
inactive: [4] | [6] | [7]

CC(=O)Oc1ccccc1C(=O)Nc1ncc([N+](=O)[O-])s1
active: [9] 24.1 µM | [2] 24.1 µM | [3] 8.55 µM | [10] 15.2 µM | [4] 10.8 µM | [6] 19.1 µM | [7] 42.9 µM | [8] 21.5 µM

CCn1cc(C(=O)O)c(=O)c2cc(F)c(N3CCNCC3)nc21
inactive: [1] | [3]

C#CCN[C@@H]1CCc2ccccc21
inactive: [2] | [3] | [10] | [6] | [7] | [8]
active: [9] 11.8 µM | [4] 23.5 µM

CN1CCN(c2c(F)cc3c(=O)c(C(=O)O)cn4c3c2OCN4C)CC1
inactive: [1] | [2] | [5] | [6] | [7] | [8]

CCCCOc1ccc(CC(=O)NO)cc1
active: [9] 20.9 µM | [2] 23.5 µM | [3] 16.6 µM | [10] 10.5 µM | [4] 13.2 µM | [8] 2.64 µM

COc1cc2nc(N3CCCN(C)CC3)nc(NC3CCN(Cc4ccccc4)CC3)c2cc1OC
active: [9] 14.8 µM | [2] 2.35 µM | [3] 0.833 µM | [10] 5.26 µM | [4] 5.26 µM | [5] 4.69 µM | [6] 2.64 µM | [7] 5.9 µM | [8] 2.64 µM

C[C@@H](CN1CC(=O)NC(=O)C1)N1CC(=O)NC(=O)C1
inactive: [10]
active: [1] 3.72 µM | [2] 1.66 µM | [6] 16.6 µM | [8] 3.32 µM

N=C(N)c1ccc(OCCCCCOc2ccc(C(=N)N)cc2)cc1
active: [9] 5.9 µM | [2] 5.9 µM | [3] 10.5 µM | [4] 14.8 µM | [5] 5.26 µM | [8] 16.6 µM

S=P(N1CC1)(N1CC1)N1CC1
active: [1] 0.469 µM | [8] 18.7 µM
inactive: [2] | [10] | [7]

NS(=O)(=O)c1cc2c(cc1Cl)NC(C(Cl)Cl)NS2(=O)=O (stereo not given)
inactive: [1] | [2] | [3] | [6] | [7]

NC1(c2ccc(-c3nc4ccn5c(=O)[nH]nc5c4cc3-c3ccccc3)cc2)CCC1
active: [9] 23.5 µM | [2] 0.296 µM | [3] 5.26 µM | [10] 14.8 µM | [4] 0.332 µM | [5] 3.72 µM | [6] 0.059 µM | [8] 0.662 µM

CCOC(=O)[C@H](CCc1ccccc1)N[C@H]1CS[C@H](c2cccs2)CN(CC(=O)O)C1=O
active: [9] 23.5 µM | [2] 1.66 µM | [3] 1.66 µM | [10] 18.7 µM | [4] 16.6 µM | [5] 20.9 µM | [6] 5.9 µM | [8] 0.418 µM
inactive: [7]

O=c1oc2c(O)c(O)cc3c(=O)oc4c(O)c(O)cc1c4c23
inactive: [1] | [2] | [6] | [7]

O=c1cc(O)c(Cl)c[nH]1
inactive: [5] | [6] | [7]
active: [1] 1.66 µM | [2] 6.62 µM | [8] 3.72 µM

O=S(=O)(O)CCS
inactive: [3] | [6] | [7] | [8]
active: [1] 16.6 µM

COc1nc(N)nc2c1ncn2[C@@H]1O[C@H](CO)[C@@H](O)[C@@H]1O
inactive: [9] | [2] | [10] | [5] | [6] | [7]
active: [3] 23.5 µM

C[C@]12C=CC(=O)C=C1CC[C@@H]1[C@@H]2C(=O)C[C@@]2(C)[C@H]1CC[C@]2(O)C(=O)CO
active: [3] 0.129 µM
inactive: [9] | [2] | [10] | [6] | [7] | [8]

COc1ccc(C(=O)CC(=O)c2ccc(C(C)(C)C)cc2)cc1
inactive: [7]
active: [9] 2.35 µM | [2] 5.26 µM | [3] 2.96 µM | [10] 7.43 µM | [4] 4.69 µM | [6] 1.32 µM | [8] 1.05 µM

CNC(=O)c1cc(Oc2ccc(NC(=O)Nc3ccc(Cl)c(C(F)(F)F)c3)cc2)ccn1
active: [1] 3.32 µM | [2] 3.72 µM | [3] 16.6 µM | [4] 16.6 µM | [6] 10.5 µM | [8] 3.72 µM

CC1=NN(c2ccccc2)C(=O)C1
inactive: [1] | [2] | [10] | [5] | [7] | [8]

C[C@@H](NCCCc1cccc(C(F)(F)F)c1)c1cccc2ccccc12
inactive: [9] | [3] | [10] | [6] | [7]
active: [2] 18.7 µM

N[C@@H](C(=O)N[C@@H]1C(=O)N2C(C(=O)O)=C(Cl)CS[C@H]12)c1ccccc1
inactive: [1] | [2] | [3] | [10] | [6] | [8]

CNS(=O)(=O)Cc1ccc2[nH]cc(CCN(C)C)c2c1
inactive: [9] | [2] | [3] | [10] | [6] | [7]

COC(c1ccccc1)(c1ccccc1)[C@H](Oc1nc(C)cc(C)n1)C(=O)O
inactive: [1] | [2] | [10] | [6] | [7]

CC(C)NCC(O)c1ccc(NS(C)(=O)=O)cc1 (stereo not given)
inactive: [9] | [2] | [3] | [6] | [7]
active: [4] 2.09 µM | [8] 7.43 µM

CCOC(=O)c1ccc(OC(=O)CCCCCN=C(N)N)cc1
inactive: [9] | [2] | [5] | [6] | [7]

O=C(NCC1CN(c2ccc(N3CCOCC3=O)cc2)C(=O)O1)c1ccc(Cl)s1 (stereo not given)
inactive: [9] | [10] | [5] | [6] | [7]

Cc1oc(=O)oc1CN1CCN(c2cc3c(cc2F)c(=O)c(C(=O)O)c2n3C(C)S2)CC1 (stereo not given)
active: [9] 13.2 µM
inactive: [2] | [6] | [7]

CN(C)c1ccc(C(=C2C=CC(=[N+](C)C)C=C2)c2ccc(N(C)C)cc2)cc1
active: [9] 0.0662 µM | [2] 0.0093 µM | [10] 0.166 µM | [4] 0.132 µM | [5] 0.0526 µM | [6] 0.0264 µM | [7] 2.09 µM | [8] 0.105 µM
